# Several values for one entry are separate records, joined by “and”; a condition that tells them apart may be missing. Equal entries are not always repeated. Activity calls are given as the source filed them. Unless noted, no stated cut-off is given here; in the data, active means inhibition above about 80%; inactive means the rest.
# How the values were obtained:
# [1] = target: Mitogen-activated protein kinase 7 (Homo sapiens) (UniProt Q13164); experiment: Gal4-ERK5 driven luciferase induction – cell-based, HTS, primary screen (AID 1508626;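 active means luciferase signal above three times the same-plate solvent-only control wells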;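 further: luciferase driven by Gal4-ERK5 fusion binding five Gal4 sites before minimal TATA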); conditions: HeLa Gal4-ERK5 transactivation, 18 h, at 5 µM, stronger effect = higher value
# [2] = galactose survival enhancers in mitochondrial complex I cybrids – cell-based, galactose medium, ATP luminescence, primary screen (AID 1645843;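 active means z-score of at least 1.8 in each of two replicates, scored against plate mean and spread of sample wells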;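 further: positive z means more ATP and so rescue of galactose-driven cybrid death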); conditions: complex I mutant cybrid cells, 72 h, stronger effect = higher value
# [3] = growth inhibition, single agent or in combination, cell-based, chromothripsis tumors, cisplatin or BGB combos (AID 1671449); conditions: LFS_MB_P medulloblastoma cells;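 further: cells exposed for 96 hours; 0% = vehicle DMSO and 100% = killing by high DMSO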
# [4] = growth inhibition, single agent and combos, cell-based, chromothripsis tumors, cisplatin or BGB combos (AID 1671450); conditions: HDN33 neuroblastoma cells, stronger effect = higher value;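 further: cells exposed to compound for four days; 0% = vehicle DMSO and 100% = cell killing by high DMSO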
# [5] = growth inhibition, single agents and combos, ICB984, cell-based, cisplatin or BGB combos, synergistic combos for chromothripsis tumors (AID 1671451; call rule not given here;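 further: cells exposed for 96 hours before readout; 0% = vehicle DMSO and 100% = killing by high DMSO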); conditions: ICB984 medulloblastoma cells, drug combinations, stronger effect = higher value
# [6] = growth inhibition, single agents and combos, LFS_MB_1R, cell-based, cisplatin or BGB combos, synergistic combos for chromothripsis tumors (AID 1671452); conditions: LFS_MB_1R medulloblastoma cells, stronger effect = higher value;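 further: cells exposed for 96 hours before readout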
# [7] = growth inhibition, single agents and combos, HTB85, cell-based, BGB or cisplatin IC20 combos, synergistic combos for chromothripsis tumors (AID 1671453); conditions: HTB85 osteosarcoma cells, drug combinations, stronger effect = higher value;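 further: cells exposed for 96 hours before readout; 0% = vehicle DMSO and 100% = high DMSO killing control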
# [8] = growth inhibition, single agents and combos, CRL2098, cell-based, BGB or cisplatin IC20 combos, synergistic combos for chromothripsis tumors (AID 1671454); conditions: CRL2098 osteosarcoma cells, drug combinations, stronger effect = higher value;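 further: cells exposed for 96 h before readout; 0% = vehicle DMSO and 100% = killing by high DMSO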
# [9] = growth inhibition, single agents and combos, HD-MB03, cell-based, BGB or cisplatin IC20 combos, synergistic combos for chromothripsis tumors (AID 1671455; in the data active means inhibition above about 83%;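 further: 0% = vehicle DMSO and 100% = high DMSO as cytotoxic control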); conditions: HD-MB03 medulloblastoma cells, stronger effect = higher value
# [10] = growth inhibition, single agents and combos, UWB1.289, cell-based, BGB or cisplatin combos, synergistic combos for chromothripsis tumors (AID 1671456); conditions: UWB1.289 ovarian carcinoma cells, stronger effect = higher value;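 further: cells exposed to compound for four days; 0% = vehicle DMSO and 100% = killing by high DMSO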
# [11] = growth inhibition, single agents and combos, LFS_MB_2R, cell-based, cisplatin combos, synergistic combos for chromothripsis tumors (AID 1671457); conditions: LFS_MB_2R medulloblastoma cells, stronger effect = higher value;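 further: cells exposed to compound for four days before readout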
# [12] = growth inhibition, MDA-MB-436, cell-based, BGB or cisplatin combos, synergistic combos for chromothripsis tumors (AID 1671458; call rule not given here;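 further: cells exposed for 96 hours; 0% = vehicle DMSO and 100% = killing by high DMSO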); conditions: MDA-MB-436 breast carcinoma growth inhibition, drug combinations, stronger effect = higher value
# [13] = UWB1.289_BRCA1 ovarian cancer growth, cell-based, BGB or cisplatin combinations (AID 1671459); conditions: UWB1.289 BRCA1 ovarian carcinoma, drug combinations, stronger effect = higher value
# [14] = drug combination toxicity in non-malignant astrocytes – cell-based, BGB or cisplatin IC20 combos, cytotoxicity control for chromothriptic childhood tumor combination screen (AID 1671460); conditions: Human astrocytes, viability inhibition, drug combinations, at 0.5 µM, stronger effect = higher value;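 further: cells exposed to compounds for 96 hours before viability readout; 0% = vehicle and 100% = killing control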
# [15] = BT084 cell growth, single and combined drugs, ICGC_MB145, cisplatin and BGB IC40 combos (AID 1671461); conditions: BT084 medulloblastoma cells, drug combinations, stronger effect = higher value;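 further: cells exposed to drugs for 96 hours; 0% = vehicle DMSO and 100% = high DMSO full killing control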
# [16] = RCMB18 cell growth, single agent and combined, cisplatin and BGB IC40 combos (AID 1671462); conditions: RCMB18 medulloblastoma cells, stronger effect = higher value;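 further: cells exposed to compound for four days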
# [17] = CRL1545 cell growth, single agent and combined, cisplatin and BGB IC20 combos (AID 1671464); conditions: CRL1545 osteosarcoma cells, stronger effect = higher value;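 further: cells exposed to compound for 96 hours before readout; 0% = vehicle DMSO and 100% = high DMSO killing control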
# [18] = measured here: combination with BGB IC40, at 0.05 µM
# [19] = measured here: with BGB IC20 combination, at 0.5 µM
# [20] = measured here: with cisplatin IC20 combination, at 0.5 µM
# [21] = measured here: combination with cisplatin, at 0.5 µM
# [22] = measured here: combination with cisplatin, at 5 µM
# Chain of Mitogen-activated protein kinase 7 (Homo sapiens) (Q13164 whole entry, looked up, the tested form may be a part): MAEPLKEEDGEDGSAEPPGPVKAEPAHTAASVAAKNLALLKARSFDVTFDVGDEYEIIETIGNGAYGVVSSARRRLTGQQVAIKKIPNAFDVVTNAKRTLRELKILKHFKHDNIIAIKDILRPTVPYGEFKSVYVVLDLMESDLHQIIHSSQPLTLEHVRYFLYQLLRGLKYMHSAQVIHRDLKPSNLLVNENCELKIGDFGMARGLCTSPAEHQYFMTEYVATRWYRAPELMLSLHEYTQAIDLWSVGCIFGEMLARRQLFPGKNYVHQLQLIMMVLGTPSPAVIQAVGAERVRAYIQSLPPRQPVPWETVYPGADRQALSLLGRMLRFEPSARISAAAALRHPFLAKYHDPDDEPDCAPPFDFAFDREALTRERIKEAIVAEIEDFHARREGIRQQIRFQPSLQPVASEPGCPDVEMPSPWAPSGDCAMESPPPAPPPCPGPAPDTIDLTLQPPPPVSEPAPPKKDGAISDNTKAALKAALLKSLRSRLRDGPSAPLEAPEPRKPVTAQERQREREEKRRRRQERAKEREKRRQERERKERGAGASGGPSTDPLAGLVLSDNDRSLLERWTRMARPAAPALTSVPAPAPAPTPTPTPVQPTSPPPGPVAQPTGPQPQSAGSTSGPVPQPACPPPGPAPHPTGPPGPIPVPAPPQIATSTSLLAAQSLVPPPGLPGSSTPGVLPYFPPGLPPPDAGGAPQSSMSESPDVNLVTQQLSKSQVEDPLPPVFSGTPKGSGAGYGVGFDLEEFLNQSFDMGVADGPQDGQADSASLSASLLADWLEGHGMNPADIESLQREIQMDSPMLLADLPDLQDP
structure (smiles),measurement,setting,value
O=c1c(O)c(-c2ccc(O)c(O)c2)oc2cc(O)cc(O)c12,luciferase signal,[1],72 AU (inactive)
same,z-score,[2],-0.695 (inactive) and -0.855 (inactive)
same,inhibition,"[3]; at 0.5 µM, stronger effect = higher value",-5.93% (inactive)
same,inhibition,"[3]; measured here: combination with BGB IC20, at 0.005 µM",17%
same,inhibition,"[3]; measured here: combination with BGB IC40, at 0.005 µM",13.5%
same,inhibition,[3]; [18],25.1%
same,inhibition,"[3]; measured here: combination with cisplatin, at 0.5 µM, stronger effect = higher value",-24.2%
same,inhibition,"[3]; measured here: combination with cisplatin, at 5 µM, stronger effect = higher value",20.2%
same,inhibition,"[4]; BGB combo, at 5 µM",-9.66%
same,inhibition,[4]; at 0.5 µM,-7.52% (inactive)
same,inhibition,"[4]; cisplatin combo, at 5 µM",10.5%
same,inhibition,[4]; [19],-21.2%
same,inhibition,[4]; [20],12.4%
same,inhibition,"[4]; single agent, at 5 µM",-15.2%
same,inhibition,"[5]; BGB IC20 combo, at 0.005 µM",14%
same,inhibition,"[5]; BGB IC40 combo, at 0.005 µM",-3.66%
same,inhibition,"[5]; BGB IC40 combo, at 0.05 µM",-21.1%
same,inhibition,[5]; at 0.5 µM,2.09% (inactive)
same,inhibition,"[5]; cisplatin combo, at 0.05 µM",-21.1%
same,inhibition,"[5]; cisplatin combo, at 0.5 µM",-0.46%
same,inhibition,"[5]; cisplatin combo, at 5 µM",-2.17%
same,inhibition,"[5]; measured here: 5 uM single agent, at 5 µM",2.61%
same,inhibition,[6]; at 0.5 µM,-24.6% (inactive)
same,inhibition,[6]; [18],7.65%
same,inhibition,[6]; [21],-39%
same,inhibition,[6]; [22],-2.19%
same,inhibition,[7]; at 0.5 µM,-16.3% (inactive)
same,inhibition,"[7]; measured here: with BGB IC20, at 0.5 µM",-21.8%
same,inhibition,"[7]; measured here: with BGB IC20, at 5 µM",-1.29%
same,inhibition,"[7]; measured here: with cisplatin IC20, at 0.5 µM",-33.8%
same,inhibition,"[7]; measured here: with cisplatin IC20, at 5 µM",-25%
same,inhibition,"[7]; single agent, at 5 µM",-18.2%
same,inhibition,[8]; at 0.5 µM,-28.1% (inactive)
same,inhibition,"[8]; measured here: combination with BGB at IC20, at 0.5 µM",-37.5%
same,inhibition,"[8]; measured here: combination with cisplatin at IC20, at 0.5 µM",-36.5%
same,inhibition,[9]; at 0.5 µM,-8.42% (inactive)
same,inhibition,"[9]; measured here: combo with BGB at IC20, at 0.5 µM",-5.54%
same,inhibition,"[9]; measured here: combo with cisplatin at IC20, at 0.5 µM",-14%
same,inhibition,[10]; at 0.5 µM,-3.55% (inactive)
same,inhibition,"[10]; measured here: inhibition with BGB combination, at 0.05 µM",-4.11%
same,inhibition,"[10]; measured here: inhibition with cisplatin combination, at 0.05 µM",-12.6%
same,inhibition,[11]; at 0.5 µM,0.78% (inactive)
same,inhibition,[11]; [21],12%
same,inhibition,[11]; [22],15.1%
same,inhibition,[12]; at 0.5 µM,0.09% (inactive)
same,inhibition,"[12]; measured here: BGB combination, at 0.5 µM",-0.722%
same,inhibition,"[12]; measured here: BGB combination, at 5 µM",15.2%
same,inhibition,"[12]; measured here: cisplatin combination, at 0.5 µM",-5.24%
same,inhibition,"[12]; measured here: cisplatin combination, at 5 µM",12.3%
same,inhibition,"[13]; BGB combination, concentration series, at 5 µM",2.88%
same,inhibition,[13]; at 0.5 µM,-10.1% (inactive)
same,inhibition,"[13]; cisplatin combination, concentration series, at 5 µM",11.4%
same,inhibition,[14],-9.12% (inactive)
same,inhibition,[14]; measured here: combo with BGB IC20,-6.54%
same,inhibition,[14]; measured here: combo with cisplatin IC20,-19%
same,inhibition,[15]; at 0.5 µM,11.1% (inactive)
same,inhibition,"[15]; cisplatin combination, at 0.5 µM",-4.44%
same,inhibition,"[15]; cisplatin combination, at 5 µM",-18.7%
same,inhibition,"[15]; measured here: BGB IC40 combination 0.05 uM, at 0.05 µM",37.6%
same,inhibition,"[15]; single agent, at 5 µM",-1.38%
same,inhibition,[16]; at 0.5 µM,8.96% (inactive)
same,inhibition,"[16]; cisplatin combo, at 5 µM",-16.5%
same,inhibition,"[16]; measured here: BGB IC40 combination, at 0.05 µM",7.33%
same,inhibition,[16]; [21],6.44%
same,inhibition,"[16]; single agent, at 5 µM",2.31%
same,inhibition,[17]; at 0.5 µM,-39.9% (inactive)
same,inhibition,[17]; [19],-11.9%
same,inhibition,[17]; [20],-53.9%
same,inhibition,"[17]; single agent, at 0.05 µM",57.4%
same,inhibition,"[17]; single agent, at 5 µM",8.34%
CC(=O)[C@]1(O)Cc2c(O)c3c(c(O)c2[C@@H](O[C@H]2C[C@H](N)[C@H](O)[C@H](C)O2)C1)C(=O)c1ccccc1C3=O,z-score,[2],-1.04 (inactive) and -2.14 (inactive)
CNCCCCOc1ccccc1Cc1ccccc1,z-score,[2],-1.31 (inactive) and -0.275 (inactive)
Nc1c2c(nc3c1CCC3)CCCC2,z-score,[2],-0.465 (inactive)
O=C1CC2(CCCC2)CC(=O)N1CCNCC1COc2ccccc2O1 (centres undefined),z-score,[2],0.655 (inactive) and -0.78 (inactive)

# From PubChem BioAssay
